Measurements reported in the supplement of paper PMC10849652.
Of roughly 7,900 targets only a part is listed; those with a hit were picked by preference. About 0.6% of all pairs of compound and target were hits.

Legend:
Test in all cases: log2 fold change, soluble protein after heating vs DMSO (PISA); higher = thermal stabilisation; K562 cells, 10 uM, 30 min; active = over 0.2 and 3.5 SD of the protein, either way, in both replicates (recomputed)
[1] = compound: C1=CC=C(C=C1)[C@H](COC2=CC3=C(C=C2)NC(=O)N3)NC(=O)C4=CC=CN(C4=O)CC5=CC(=C(C=C5)F)F
Summary of the method: (§1)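 Thermal stability values are relative to control samples and come from duplicates. They are expressed as log2 fold changes. For measurement, K562 cells (2×10^6 cells/mL) received 10 μM compound for 30 min, and aliquots were heated for 3 min over 48°C-58°C, pooled, and extracted at 4°C in PBS with 0.5% NP-40. Soluble protein, the supernatant after 21,000xg for 90 min, was quantified by TMTpro 16plex LC-MS/MS with equalised channel sums.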

[2] = compound: CC1=C2C(=CC=C1)N=C(N(C2=O)C3=CC=CC=C3C)CN4C=NC5=C(N=CN=C54)N
Summary of the method: as §1

[3] = compound: Cc1sc2c(c1C)C(c1ccc(Cl)cc1)=N[C@@H](CC(=O)OC(C)(C)C)c1nnc(C)n1-2
Summary of the method: as §1

[4] = compound: CC1=C(SC2=C1C(=N[C@H](C3=NN=C(N32)C)CC(=O)N)C4=CC=C(C=C4)Cl)C
Summary of the method: as §1

[5] = compound: c1ccc([C@@H]2C[C@H]2NC2CCNCC2)cc1
Summary of the method: as §1

Measured: log2 fold change

TTC26
inactive: [1] 0.06 | [2] 0.02 | [3] 0.198

TVP23C (UniProt Q96ET8)
inactive: [4] 0.048 | [2] 0.041 | [3] 0.029 | [5] 0.086

TMEM104 (UniProt Q8NE00)
inactive: [4] 0.001 | [5] 0.24

TTC33 (UniProt Q6PID6)
inactive: [1] -0.142 | [4] 0.018 | [2] 0.073 | [5] 0.019

WARS1 (UniProt G3V277)
inactive: [1] -0.075 | [2] 0.283 | [3] 0.076

TOM1 (UniProt O60784)
inactive: [1] -0.077 | [3] 0.039

VPS33B (UniProt Q9H267)
Sequence of UniProt Q9H267 (Q9H267 whole entry, looked up): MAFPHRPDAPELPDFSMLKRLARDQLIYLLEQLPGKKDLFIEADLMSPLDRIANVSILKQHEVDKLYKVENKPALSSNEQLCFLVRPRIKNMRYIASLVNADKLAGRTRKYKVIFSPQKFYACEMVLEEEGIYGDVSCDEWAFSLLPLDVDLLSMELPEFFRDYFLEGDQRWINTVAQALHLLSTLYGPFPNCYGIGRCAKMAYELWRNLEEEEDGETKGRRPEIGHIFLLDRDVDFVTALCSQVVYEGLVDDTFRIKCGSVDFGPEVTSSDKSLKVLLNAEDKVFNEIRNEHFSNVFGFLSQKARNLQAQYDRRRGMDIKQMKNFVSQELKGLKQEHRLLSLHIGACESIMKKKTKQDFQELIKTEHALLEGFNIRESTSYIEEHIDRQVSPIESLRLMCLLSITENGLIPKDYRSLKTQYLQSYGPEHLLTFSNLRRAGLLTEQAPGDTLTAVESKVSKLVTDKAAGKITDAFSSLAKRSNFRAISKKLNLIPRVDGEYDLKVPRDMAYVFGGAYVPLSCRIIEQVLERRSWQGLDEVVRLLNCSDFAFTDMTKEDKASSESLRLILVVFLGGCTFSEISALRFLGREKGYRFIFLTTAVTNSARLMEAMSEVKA
inactive: [1] -0.102 | [4] 0.021 | [2] 0.03 | [3] 0.008 | [5] -0.064

TNPO3 (UniProt Q9Y5L0)
inactive: [1] -0.035 | [4] 0.063 | [2] 0.014 | [3] -0.022 | [5] -0.007

TMEM184C (UniProt Q9NVA4)
inactive: [1] 0 | [4] 0.078 | [2] 0.022 | [3] 0.045 | [5] 0.22

WDHD1 (UniProt O75717)
Sequence of UniProt O75717 (O75717 whole entry, looked up): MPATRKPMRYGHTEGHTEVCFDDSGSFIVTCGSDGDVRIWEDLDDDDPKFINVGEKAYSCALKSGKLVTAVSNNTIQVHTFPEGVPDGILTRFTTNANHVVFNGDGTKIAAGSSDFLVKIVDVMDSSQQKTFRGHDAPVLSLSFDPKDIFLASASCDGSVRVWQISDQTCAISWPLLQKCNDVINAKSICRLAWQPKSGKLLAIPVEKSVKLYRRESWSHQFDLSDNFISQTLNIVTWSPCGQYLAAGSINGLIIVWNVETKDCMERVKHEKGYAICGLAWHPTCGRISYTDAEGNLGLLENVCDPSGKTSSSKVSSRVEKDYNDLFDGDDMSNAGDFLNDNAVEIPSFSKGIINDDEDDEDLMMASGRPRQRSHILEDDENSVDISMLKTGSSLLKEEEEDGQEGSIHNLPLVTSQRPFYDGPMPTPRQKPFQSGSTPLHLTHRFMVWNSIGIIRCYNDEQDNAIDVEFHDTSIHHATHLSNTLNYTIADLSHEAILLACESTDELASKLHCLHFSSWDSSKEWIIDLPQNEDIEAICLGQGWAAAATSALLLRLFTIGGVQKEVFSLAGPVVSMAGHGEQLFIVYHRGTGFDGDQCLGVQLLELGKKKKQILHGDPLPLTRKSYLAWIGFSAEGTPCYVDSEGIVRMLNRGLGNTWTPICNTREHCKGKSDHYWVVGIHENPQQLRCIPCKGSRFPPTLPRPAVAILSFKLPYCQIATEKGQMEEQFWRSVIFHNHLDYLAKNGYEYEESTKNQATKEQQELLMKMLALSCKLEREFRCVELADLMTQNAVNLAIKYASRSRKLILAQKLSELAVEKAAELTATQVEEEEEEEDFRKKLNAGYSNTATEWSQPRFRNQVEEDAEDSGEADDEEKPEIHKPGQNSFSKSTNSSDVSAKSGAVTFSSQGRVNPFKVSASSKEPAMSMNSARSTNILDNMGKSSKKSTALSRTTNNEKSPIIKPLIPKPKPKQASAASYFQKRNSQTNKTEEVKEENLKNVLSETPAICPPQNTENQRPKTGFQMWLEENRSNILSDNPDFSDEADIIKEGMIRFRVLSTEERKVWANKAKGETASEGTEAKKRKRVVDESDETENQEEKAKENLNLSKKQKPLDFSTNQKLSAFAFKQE
inactive: [1] -0.014 | [4] 0.085 | [2] 0.121 | [3] 0.002 | [5] 0.015

VDAC1 (UniProt C9JI87)
inactive: [1] -0.132 | [4] -0.004 | [5] 0.137

UBE3B (UniProt Q7Z3V4)
Sequence of UniProt Q7Z3V4 (Q7Z3V4 whole entry, looked up): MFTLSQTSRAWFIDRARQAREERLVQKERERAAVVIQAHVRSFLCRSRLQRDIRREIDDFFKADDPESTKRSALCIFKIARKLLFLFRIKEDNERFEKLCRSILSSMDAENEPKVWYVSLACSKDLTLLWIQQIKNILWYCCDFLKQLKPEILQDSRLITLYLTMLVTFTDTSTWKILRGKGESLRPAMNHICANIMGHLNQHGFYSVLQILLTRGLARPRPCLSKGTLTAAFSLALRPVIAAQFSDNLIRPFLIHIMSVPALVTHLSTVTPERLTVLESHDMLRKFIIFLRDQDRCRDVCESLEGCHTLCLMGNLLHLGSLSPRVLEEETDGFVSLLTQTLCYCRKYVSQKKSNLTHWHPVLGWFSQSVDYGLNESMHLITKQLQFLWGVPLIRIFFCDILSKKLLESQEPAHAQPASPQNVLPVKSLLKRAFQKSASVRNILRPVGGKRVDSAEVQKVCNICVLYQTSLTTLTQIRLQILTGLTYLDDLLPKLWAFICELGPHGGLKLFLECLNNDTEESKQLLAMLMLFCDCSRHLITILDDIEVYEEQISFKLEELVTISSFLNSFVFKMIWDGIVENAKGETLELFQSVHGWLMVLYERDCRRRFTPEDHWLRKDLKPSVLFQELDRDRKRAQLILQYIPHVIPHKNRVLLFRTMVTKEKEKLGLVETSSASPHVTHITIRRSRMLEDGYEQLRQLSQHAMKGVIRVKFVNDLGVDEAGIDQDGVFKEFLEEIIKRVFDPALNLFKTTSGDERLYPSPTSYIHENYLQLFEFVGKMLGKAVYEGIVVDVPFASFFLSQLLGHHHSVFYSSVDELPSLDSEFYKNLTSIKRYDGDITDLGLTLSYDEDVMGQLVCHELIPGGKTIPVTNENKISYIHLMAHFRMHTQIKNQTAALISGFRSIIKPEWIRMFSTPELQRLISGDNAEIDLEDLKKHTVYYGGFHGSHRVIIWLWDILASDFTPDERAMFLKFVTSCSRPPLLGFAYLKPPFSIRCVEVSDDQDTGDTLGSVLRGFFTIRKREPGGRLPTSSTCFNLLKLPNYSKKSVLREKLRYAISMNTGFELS
inactive: [1] -0.081 | [4] -0.147 | [3] -0.214 | [5] 0.172

WDR41 (UniProt Q9HAD4)
inactive: [1] -0.045 | [4] -0.08 | [2] -0.033 | [3] -0.03 | [5] 0.055

UTP20 (UniProt O75691)
inactive: [3] 0.034

XPO1 (UniProt O14980)
inactive: [1] -0.064 | [4] 0.053 | [2] 0.044 | [3] -0.011 | [5] -0.013

WDR46 (UniProt O15213)
inactive: [1] 0.058 | [4] -0.35 | [2] -0.302 | [3] 0.246 | [5] -0.005

TSG101 (UniProt Q99816)
Sequence of UniProt Q99816 (Q99816 whole entry, looked up): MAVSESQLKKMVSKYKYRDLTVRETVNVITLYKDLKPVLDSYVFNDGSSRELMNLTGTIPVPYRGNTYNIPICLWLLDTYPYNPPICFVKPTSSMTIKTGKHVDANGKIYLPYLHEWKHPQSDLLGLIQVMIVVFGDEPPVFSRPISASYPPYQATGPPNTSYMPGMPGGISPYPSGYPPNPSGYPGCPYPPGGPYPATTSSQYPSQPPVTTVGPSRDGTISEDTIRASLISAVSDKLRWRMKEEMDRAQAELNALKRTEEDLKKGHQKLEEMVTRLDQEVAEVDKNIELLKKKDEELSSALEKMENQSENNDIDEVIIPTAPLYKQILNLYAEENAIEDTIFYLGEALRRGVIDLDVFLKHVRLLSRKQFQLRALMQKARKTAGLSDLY
inactive: [1] 0 | [4] 0.032 | [2] 0.074 | [3] -0.015 | [5] -0.016

UBC (UniProt P0CG48)
inactive: [1] 0.023 | [4] 0.087 | [2] 0.058 | [3] -0.019 | [5] -0.061

WDR46, A0A0G2JJL1
inactive: [1] 0.129 | [2] -0.546 | [3] 0.303

U2AF1L5 (UniProt P0DN76)
inactive: [1] -0.008 | [2] -0.075 | [3] 0.057

TOM1L2 (UniProt Q6ZVM7)
inactive: [4] 0.138 | [2] 0.101 | [5] -0.001

TSC2 (UniProt P49815)
Sequence of UniProt P49815 (P49815 whole entry, looked up): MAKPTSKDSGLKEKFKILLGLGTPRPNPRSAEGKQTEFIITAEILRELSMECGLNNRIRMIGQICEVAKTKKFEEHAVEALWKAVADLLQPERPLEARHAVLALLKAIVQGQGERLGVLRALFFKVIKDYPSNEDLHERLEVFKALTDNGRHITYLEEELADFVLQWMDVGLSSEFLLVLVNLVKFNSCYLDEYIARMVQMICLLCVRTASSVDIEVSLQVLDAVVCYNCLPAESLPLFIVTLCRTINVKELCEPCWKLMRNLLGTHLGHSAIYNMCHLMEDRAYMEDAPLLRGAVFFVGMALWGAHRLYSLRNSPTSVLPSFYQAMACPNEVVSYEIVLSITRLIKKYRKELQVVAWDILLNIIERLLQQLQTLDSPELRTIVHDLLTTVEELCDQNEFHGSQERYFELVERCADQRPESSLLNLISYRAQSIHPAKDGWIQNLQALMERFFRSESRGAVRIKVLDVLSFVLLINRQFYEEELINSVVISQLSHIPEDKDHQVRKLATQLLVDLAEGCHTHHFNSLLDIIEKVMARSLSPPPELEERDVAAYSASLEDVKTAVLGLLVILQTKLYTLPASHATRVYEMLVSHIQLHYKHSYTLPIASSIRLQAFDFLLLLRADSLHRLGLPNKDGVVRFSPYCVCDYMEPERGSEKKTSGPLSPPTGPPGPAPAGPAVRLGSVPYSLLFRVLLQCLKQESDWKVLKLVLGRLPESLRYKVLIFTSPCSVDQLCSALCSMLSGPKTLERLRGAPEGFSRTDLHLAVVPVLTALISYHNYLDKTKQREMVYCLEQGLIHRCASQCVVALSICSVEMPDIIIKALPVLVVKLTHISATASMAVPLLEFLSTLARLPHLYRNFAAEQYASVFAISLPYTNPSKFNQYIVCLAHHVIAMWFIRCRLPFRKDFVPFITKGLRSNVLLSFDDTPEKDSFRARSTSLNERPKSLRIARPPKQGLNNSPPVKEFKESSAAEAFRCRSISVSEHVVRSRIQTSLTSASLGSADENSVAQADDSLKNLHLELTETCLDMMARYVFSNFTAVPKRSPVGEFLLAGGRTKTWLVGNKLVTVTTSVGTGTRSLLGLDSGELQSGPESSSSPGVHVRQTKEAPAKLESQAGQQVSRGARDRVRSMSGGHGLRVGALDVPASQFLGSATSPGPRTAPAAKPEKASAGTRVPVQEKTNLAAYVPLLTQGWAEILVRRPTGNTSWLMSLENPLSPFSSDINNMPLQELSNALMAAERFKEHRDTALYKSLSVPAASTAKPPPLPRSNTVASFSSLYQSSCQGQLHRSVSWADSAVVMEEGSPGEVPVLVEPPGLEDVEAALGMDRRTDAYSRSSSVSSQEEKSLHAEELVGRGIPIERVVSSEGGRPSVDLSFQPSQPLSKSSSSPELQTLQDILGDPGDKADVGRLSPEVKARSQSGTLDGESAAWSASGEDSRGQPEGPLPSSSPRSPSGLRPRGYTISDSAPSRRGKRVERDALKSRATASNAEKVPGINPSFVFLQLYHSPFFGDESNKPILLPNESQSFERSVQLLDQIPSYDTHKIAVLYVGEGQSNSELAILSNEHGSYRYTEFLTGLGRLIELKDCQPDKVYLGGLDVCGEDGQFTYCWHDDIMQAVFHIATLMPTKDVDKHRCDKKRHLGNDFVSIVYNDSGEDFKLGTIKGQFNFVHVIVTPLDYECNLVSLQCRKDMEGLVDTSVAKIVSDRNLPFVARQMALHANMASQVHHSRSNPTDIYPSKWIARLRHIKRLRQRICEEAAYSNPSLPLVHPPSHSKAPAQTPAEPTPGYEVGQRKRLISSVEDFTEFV
inactive: [1] 0.062 | [4] 0.099 | [3] -0.044 | [5] 0.317

TMEM179B (UniProt Q7Z7N9)
inactive: [1] -0.065 | [4] 0.081 | [3] 0.005 | [5] -0.024

WDR37 isoform 2 (UniProt Q9Y2I8)
inactive: [1] 0.039 | [4] -0.06 | [2] 0.062 | [3] 0.079 | [5] 0.054
